Assay outcomes: PubChem, National Center for Advancing Translational Sciences (NCATS)
Only some compounds are listed: those with a hit (about 7.4% of all), similar ones and a draw of the others.
Rab9 prom act – qHTS Assay for Rab9 Promoter Activators; Huh7 Rab9 promoter-luciferase reporter, luminescence, 24 h; Potency, µM (highest dose often 9.22 µM), for inactives: at the top dose activation, negative = inhibition, usual class: activators; 320,000 compounds, 2.8% hits; AID 485297, 2010; further: % of control where 0% means no effect; nearly all actives have a fitted effect of over 60% in size
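Luciferase signal after 10 min detection reagent at ambient indicates Rab9 promoter upregulation; stably transfected Huh7 cells were treated 24 h with compound in DMSO at 37 °C, 5% CO2.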
FLuc modulator – qHTS profiling assay for firefly luciferase inhibitor/activator using purifed enzyme and Km concentrations of substrates (counterscreen for miR-21 project) | 360,000 compounds, 6.9% hits | AID 588342, 2011 | purified FLuc, Km substrates, luminescence inhibition | Potency, µM (titrated, usually from 57.5 µM), inactives show top-dose activity change, negative = inhibition, hits mostly inhibitors | Luciferin 4-monooxygenase (Photinus pyralis), P08659;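 further: plate controls were vehicle for no effect and reference inhibitor for full effect; nearly all actives have a fitted effect of over 55% in size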
Target sequence (P08659 whole entry, looked up): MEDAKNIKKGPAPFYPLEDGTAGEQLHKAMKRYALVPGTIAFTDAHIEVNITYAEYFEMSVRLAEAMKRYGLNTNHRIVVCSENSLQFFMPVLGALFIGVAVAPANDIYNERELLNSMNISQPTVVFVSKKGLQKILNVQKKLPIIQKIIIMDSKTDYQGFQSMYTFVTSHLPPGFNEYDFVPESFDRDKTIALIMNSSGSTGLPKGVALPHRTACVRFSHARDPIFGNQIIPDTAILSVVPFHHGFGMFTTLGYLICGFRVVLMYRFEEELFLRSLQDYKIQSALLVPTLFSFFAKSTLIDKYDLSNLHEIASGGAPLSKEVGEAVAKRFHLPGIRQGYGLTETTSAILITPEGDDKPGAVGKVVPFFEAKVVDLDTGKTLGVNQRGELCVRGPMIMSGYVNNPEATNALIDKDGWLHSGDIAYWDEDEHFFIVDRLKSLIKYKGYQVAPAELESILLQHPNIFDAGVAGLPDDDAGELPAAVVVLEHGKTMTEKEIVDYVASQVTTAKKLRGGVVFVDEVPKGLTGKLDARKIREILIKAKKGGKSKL
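Biochemical qHTS of compounds, final roughly 60 µM downward over six points, against 10 nM purified firefly luciferase using Km concentrations of substrates (10 uM D-luciferin, 10 uM ATP) in Tris acetate pH 7.5 buffer; luminescence output.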
ELG1 genotoxic – qHTS screen for small molecules that induce genotoxicity in human embryonic kidney (HEK293T) cells expressing luciferase-tagged ELG1. HEK293T ELG1-luciferase reporter, luminescence, 16 h. Potency, µM (top dose mostly 46 µM), without a hit: top-dose activity change, positive = activation, hits mostly activators. 330,000 compounds, 1.3% hits; further: % of control where 0% means no effect; nearly all actives have a fitted effect of over 60% in size
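Luminescence read-out: rising ELG1-luciferase signal, reflecting elevated ELG1 protein under genetic stress, flags genotoxic compounds. Cells were treated for 16 hr at 37 °C before ONE-Glo detection.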
p53 reactivator – qHTS assay for re-activators of p53 using a Luc reporter | H1299 p53-A138V BP100-luciferase reporter, luminescence, 24 h | Potency, µM (titrated, usually from 92.2 µM), inactives show top-dose activity change, positive = activation, hits mostly activators | 320,000 compounds, 0.063% hits | AID 504706, 2011; further: % of control where 0% means no effect; nearly all actives have a fitted effect of over 45% in size
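p53-null H1299 cells stably carrying temperature-sensitive p53-A138V and a BP100-luciferase reporter were pinned with compounds (4-point, 1:5 series) and held 24 hrs at 37 deg C. Luminescence was read 10 min after detection reagent.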
SMN2 splice up – qHTS Assay for Enhancers of SMN2 Splice Variant Expression. HEK293 SMN2-luciferase splicing reporter, luminescence, 30-36 h. Potency, µM (top dose mostly 46.1 µM), for the others: at the highest dose activity change, positive = activation, most hits filed as activators. 210,000 compounds, 2.8% hits; further: % of control where 0% means no effect; nearly all actives have a fitted effect of over 55% in size
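HEK293 cells carry an SMN2 minigene-luciferase reporter in which exon 7 inclusion puts luciferase in frame. Cells were seeded at 2000 cells/well, attached for 10-12 hours, then exposed to compounds for 30-36 hours at 37C before ONE-Glo luminescence.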
NPC1 prom act – qHTS Assay for NPC1 Promoter Activators. Huh7 NPC1 promoter luciferase reporter, 24 h. Potency, µM (titrated, usually from 9.22 µM), for inactives: at the top dose activation, usual class: activators. 320,000 compounds, 2.4% hits. AID 485313, 2010; further: % of control where 0% means no effect; nearly all actives have a fitted effect of over 60% in size
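Compounds in DMSO were transferred onto Huh7 NPC1-luciferase reporter cells pre-incubated 2 h; after 24 h at 37 °C, Amplite reagent was dispensed and luminescence recorded 10 min later.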
Active calls of the source: *; ? = inconclusive; / = not tested or not shown; [ ] = remark or other dose. The call rests on the fitted dose curve; in most records, active means well fitted curve in the direction sought with a large enough effect; inconclusive means small, poorly fitted or top-dose-only effect, or another doubt; inactive means no such curve, though single readings can be large; an effect the other way counts as inactive or inconclusive. Potency means the concentration at half of the fitted maximal effect.

SMILES | Rab9 prom act | FLuc modulator | ELG1 genotoxic | p53 reactivator | SMN2 splice up | NPC1 prom act
CC(C)(C)n1cnc2cc(NC(=O)c3ccccc3)ccc21 | 1.41µM* | 6.01µM* | 5.17µM* | 21.8% | / | 1.41µM*
Cc1[nH]c2ccccc2c1/C=N/NC(=O)c1cc(C(C)(C)C)[nH]n1 | 0.2% | 12µM* | -4.6% | -3.4% | / | 13.9%
O=C(Nc1ccccc1)Nc1sccc1-c1nc2ccccc2s1 | -2.7% | 15.1µM* | -1.4% | 6.7% | / | 9.7%
Cc1ccc(-c2nnc(COc3cccc(-n4cnnn4)c3)o2)cc1 | 12.5% | 19µM* | 8.1% | 6.7% | -9.9% | 4.3%
Clc1ccsc1-c1ccnc(-n2cccc2)n1 | -2.5% | 16.9µM* | 11.6% | 8.9% | 7.5% | 12.2%
c1ccc(OCCn2c(COc3ccccc3)nc3ccccc32)cc1 | / | ? | / | / | -1.6% | /
COc1ccc2c(c1)c(=O)oc1cc(OCC(=O)NCC3CCC(C(=O)O)CC3)ccc12 (stereo not given) | 1.3% | 10.7µM* | 11.4% | 5.2% | / | 10.6%
Cc1cc(C(=O)Nc2cccc3cccnc23)ccc1[N+](=O)[O-] | 0.6% | ? | 3.8% | -1.9% | 24.5% | 6.1%
COc1ccc(-c2cc(C(F)(F)F)nc(SCC(=O)Nc3ccc(C(C)=O)cc3)n2)cc1 | / | -0.1% | / | / | -0.3% | /
O=C(c1ccccc1)c1ccc(N2CCOCC2)c(F)c1 | 3.55µM* | 10.7µM* | ? | ? | ? | 3.55µM*
O=C(Nc1ccc(OC(F)F)cc1)c1ncc(Cl)c(Cl)c1Cl | 10.8% | ? | -4.7% | 2.2% | 20.9% | -11.0%
CCCOc1ccc(-c2nc(N3CCC(C)CC3)c3ccccc3n2)cc1 | / | -5.2% | / | / | -10.3% | /
O=C(Nc1ccc2oc(-c3ccccc3)nc2c1)c1ccncc1 | 7.4% | -14.0% | -9.4% | -1.9% | -60.8% | 5.7%
Cn1c(C(=O)NN)cc2cc(Oc3ccccc3)ccc21 | 2.3% | -4.3% | -2.8% | -39.5% | / | 3.1%
COc1ccc(CNC(=O)c2cc(Nc3ccc(C)cc3C)nc3ccccc23)cc1 | / | 8.49µM* | / | / | -11.3% | /
Cc1ccc(-c2nc(NCc3ccco3)n(C(=O)c3ccco3)n2)cc1 | 3.55µM* | 3.1% | ? | 15.9% | / | ?
CNC(=S)Nc1ccc(C23CC4CC(CC(C4)C2)C3)cc1 | 11.5% | ? | -0.7% | ? | / | -0.4%
COc1ccc(OC)c(NC(=O)c2cc(-c3ccc(Cl)s3)nc3ccccc23)c1 | / | -2.1% | / | / | 5.6% | /
CCCSc1nnc2n(-c3ccc(OC)cc3)c(=O)c3c4c(sc3n12)COC(C(C)C)C4 (stereo not given) | / | -0.6% | / | / | 4.8% | /
COc1cccc2c(=O)c3ccoc3n(C)c12 | -0.6% | -0.2% | 5.6% | -3.5% | 3.8% | -0.5%
COc1cc2ncc(-c3ccccc3)nc2cc1OC | / | / | / | / | 28.2µM* | /
O=C(c1cccc(F)c1)N1CCC[C@@]2(CCN(c3ccccc3)C2)C1 | / | / | / | / | -82.8% | /
C=CCn1c(C)cc(C(=O)COC(=O)CNC(=O)c2ccccc2)c1C | -5.6% | 13.5µM* | 13.6% | 14.2% | -23.1% | -0.9%
C=CCSc1ncnc2c1oc1nc3c(cc12)COC(C)(C)C3 | ? | 13.5µM* | ? | 4.4% | / | ?
Cc1ccc(C)c(Nc2nc3ccccc3n3cnnc23)c1 | 0.7% | -0.8% | 2.0% | 24.8% | / | -3.6%
SMILES | Rab9 prom act | FLuc modulator | ELG1 genotoxic | p53 reactivator | SMN2 splice up | NPC1 prom act
COC(=O)Cc1ccc(NC(=O)c2ccc(C(C)(C)C)cc2)cc1 | -19.2% | 1.35µM* | -22.6% | -9.8% | -86.9% | -29.2%
Cc1cc(C)nc(N(C#N)CC(=O)c2ccccc2)n1 | -1.3% | 21.3µM* | -2.5% | 16.7% | / | 1.2%
Cc1cc(C)cc(OCCCOc2cccc3cccnc23)c1 | 0.3% | -7.3% | -5.4% | -1.4% | -17.3% | 0.0%
O=C(O)c1ccc(-c2nc(-c3ccccc3)cs2)cc1 | 1µM* | 6.01µM* | 7.0% | 5.5% | 10µM* | 1.41µM*
C=CCn1c(-c2cc3cccc(OC)c3o2)n[nH]c1=S | 4.8% | ? | -0.2% | 1.9% | -7.1% | -2.5%
Oc1ccc(C23CC4CC(CC(C4)C2)C3)cc1O | 4.9% | 15.1µM* | 2.2% | 3.9% | / | 2.3%
CNC(=O)COc1coc(CN2CCN(c3ccccc3OC)CC2)cc1=O | -1.3% | -1.8% | 5.0% | 9.2% | / | 0.9%
C/C(=C\C(=O)c1ccccc1)Nc1ccc(O)cc1 | 3.55µM* | 4.78µM* | 6.51µM* | ? | / | 2.51µM*
COc1ccc(/C=C/c2nc(-c3ccccc3O)n[nH]2)cc1 | 3.55µM* | 3.79µM* | ? | ? | 3.98µM* | 3.55µM*
CCCNC(=O)c1ccc2c(c1)N=C(CCC)c1ccccc1S2 | / | ? | / | / | -29.7% | /
COc1ccc(-n2nc([N+](=O)[O-])c(=NCCC3=CCCCC3)n2O)cc1 | 3.55µM* | ? | ? | 27.6% | ? | ?
CC(C)c1ccccc1NC(=O)Cn1c(/C=C/c2ccccc2)nc2ccccc21 | 9.8% | 21.3µM* | ? | 11.3% | / | -2.7%
Cc1nc2nc(-c3ccc(Cl)cc3)[nH]n2c(=O)c1Cc1ccccc1 | 26.8% | 3.01µM* | ? | 4.9% | ? | ?
Cc1c(C)n(Cc2ccccc2)c2ccc(C(=O)NCCc3ccccc3Cl)cc12 | / | -14.7% | / | / | / | /
COc1ccc(/C=C(/NC(=O)c2cccc([N+](=O)[O-])c2)C(=O)O)cc1OC | 1.5% | -0.3% | 3.8% | -1.2% | -8.7% | -1.7%
CS(=O)(=O)NNC(=O)c1cc2cc3ccccc3nc2s1 | 16.6% | ? | 6.5% | -1.4% | ? | 11.9%
Cn1c2ccccc2c2cc(/C=N/NC(=O)c3ccc(O)cc3O)ccc21 | 5.7% | ? | -2.9% | -10.7% | / | 0.0%
CCc1cccc(C)c1Nc1c(-c2cccs2)nc2nc(C)cc(C)n12 | / | 2.0% | / | / | -3.0% | /
Cc1nc(-c2ccc(NC(=O)c3ccccc3)cc2)cs1 | -13.8% | -1.0% | -13.5% | -1.8% | / | -6.9%
